# About 83,000 compounds went through this panel and 20% of them were active in at least one assay; those are over-represented in the sample as a whole.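 Assay: single dose, 48 h. Readout: percent growth (0 = no net growth; negative = cell death). Active: <10.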 Unmarked numbers belong to inactive results. Activity calls are given as the source filed them.
# Tests used:
# Experiment in all cases: NCI-60 one-dose screen, 48 h (100 = growth as untreated, 0 = no growth, -100 = all killed)
# Details in all cases: 10 µM unless noted
# SK-MEL-2 melanoma = test system: SK-MEL-2 melanoma
# EKVX NSCLC = test system: EKVX NSCLC
# SN12C renal = test system: SN12C renal
# UO-31 renal = test system: UO-31 renal
# TK-10 renal = test system: TK-10 renal
# ACHN renal = test system: ACHN renal
# CAKI-1 renal = test system: CAKI-1 renal
# A498 renal = test system: A498 renal
# CCRF-CEM leukemia = test system: CCRF-CEM leukemia
# MOLT-4 leukemia = test system: MOLT-4 leukemia
# SR leukemia = test system: SR leukemia
# RPMI-8226 leukemia = test system: RPMI-8226 leukemia
# OVCAR-8 ovarian = test system: OVCAR-8 ovarian
# OVCAR-5 ovarian = test system: OVCAR-5 ovarian
# OVCAR-4 ovarian = test system: OVCAR-4 ovarian
# SK-OV-3 ovarian = test system: SK-OV-3 ovarian
# IGROV1 ovarian = test system: IGROV1 ovarian
# OVCAR-3 ovarian = test system: OVCAR-3 ovarian
# HS 578T breast = test system: HS 578T breast
# NCI/ADR-RES ovarian = test system: NCI/ADR-RES ovarian
Compound,growth (SK-MEL-2 melanoma),growth (EKVX NSCLC),growth (SN12C renal),growth (UO-31 renal),growth (TK-10 renal),growth (ACHN renal),growth (CAKI-1 renal),growth (A498 renal),growth (CCRF-CEM leukemia),growth (MOLT-4 leukemia),growth (SR leukemia),growth (RPMI-8226 leukemia),growth (OVCAR-8 ovarian),growth (OVCAR-5 ovarian),growth (OVCAR-4 ovarian),growth (SK-OV-3 ovarian),growth (IGROV1 ovarian),growth (OVCAR-3 ovarian),growth (HS 578T breast),growth (NCI/ADR-RES ovarian)
NS(=O)(=O)c1ccc(Nc2nc(Nc3ccccc3)nc3nnc(SCC(=O)NC4CCCCC4)n23)cc1,106%,103%,100%,80.8%,104%,99.1%,83.7%,97.2%,101%,101%,97.7%,105%,99.8%,105%,108%,105%,95.5%,119%,102%,112%
COc1cc2nc(Cl)nc(Nc3cccc(C4=Nc5c(N)nc(N)nc5NC(c5ccccc5)C4)c3)c2cc1OC (stereo not given),88.8%,96.7%,93.4%,94.4%,110%,91.8%,96.1%,88.9%,34.8%,54.5%,-1.18% (active),49%,67.2%,110%,96.7%,121%,86.7%,77.7%,96.4%,94.1%
CCCC(=O)NC(c1cccnc1)c1cc(C(C)(C)C)c2cccnc2c1O (stereo not given),30.5%,21.7%,29.5%,13.6%,42.3%,12.1%,16.2%,13.6%,9.16% (active),14.2%,11.5%,24.5%,17.3%,40.8%,31.1%,7.42% (active),6.31% (active),12.4%,46.6%,21.2%
Nc1ncc(-c2ccc3ncnc(N4CCc5cc(F)c(F)cc54)c3c2)cn1,33.2%,18.7%,25.1%,8.51% (active),-2.82% (active),19.5%,15.3%,-42.9% (active),24.2%,8.56% (active),23.9%,4.99% (active),33.3%,38.1%,43.9%,9.09% (active),-6.07% (active),26.3%,-15.4% (active),35.8%
O=C(CSc1nnc(-c2ccc(Cl)cc2)n1-c1ccccc1)Nc1ccc(Br)cc1,80.9%,24.9%,-42.9% (active),-19.4% (active),-55.7% (active),-81.9% (active),-53.6% (active),-60.8% (active),41%,61.1%,13.3%,17.5%,-27.5% (active),2.37% (active),-1.23% (active),-35.9% (active),16.6%,-24.5% (active),17.8%,12.3%
CCCCCc1ccc(S(=O)(=O)Nc2cccc(-c3csc(NC(=O)CN4CCN(CCO)CC4)n3)c2)cc1,99.7%,81.4%,86.6%,79.9%,113%,101%,76.2%,81%,53.8%,58.8%,5.04% (active),20.2%,91.4%,101%,79.2%,89.5%,85.5%,93.2%,69.4%,99%
C=C1CC[C@@H]2[C@](C)(CO)[C@H](O)CC[C@@]2(C)[C@@H]1C/C(O)=C1\CCOC1=O,103%,102%,86.8%,99.4%,114%,101%,101%,94.4%,60.2%,104%,83.6%,83.8%,98.5%,120%,94.7%,113%,107%,93.2%,92.3%,98%
C#Cc1nc(C(=O)NCCC(=O)Nc2ccc(NC(=O)c3ccc(/C=C/C(=O)c4nccn4C)cc3)cc2)cs1,100%,65.3%,14.4%,30.7%,69.9%,-67.5% (active),38.9%,90.5%,-21.2% (active),19.9%,0.901% (active),-33% (active),22.3%,50.9%,61.8%,86.3%,-25.5% (active),-11.5% (active),86.7%,49.2%
Cc1cccc2c3c(sc12)C(c1ccc(Cl)cc1)c1c(nc(CC(=O)Nc2ccccc2)[nH]c1=O)O3 (stereo not given),68.4%,63.7%,71.9%,50.9%,132%,47.3%,41.1%,41.5%,59%,83.4%,58.1%,73.9%,85.6%,81.6%,90.3%,73.3%,21%,30.5%,60.1%,26.7%
CC(C)(C)n1cc(-c2ccnc(NCCCNS(=O)(=O)c3cccc(F)c3)n2)c(-c2ccc(Cl)c(O)c2)n1,98.4%,80.5%,90.9%,101%,152%,97%,95.8%,91.4%,71.4%,77.4%,94.1%,76%,118%,109%,101%,105%,103%,109%,101%,101%
CC(=O)N1C(=S)NC(=O)C1CC(C)C (stereo not given),102%,102%,101%,93.2%,100%,105%,96.3%,109%,103%,105%,101%,99%,103%,100%,99.5%,101%,104%,118%,110%,105%
CCCCCc1ccc(S(=O)(=O)Nc2cc(-c3csc(NC(=O)CN4CCN(CCO)CC4)n3)ccc2OC)cc1,94.9%,73.6%,74.7%,54.5%,104%,65.6%,70.8%,63.1%,4.78% (active),6.18% (active),-13.2% (active),-16.9% (active),82.1%,86.1%,72.5%,78%,48.9%,13.3%,52.8%,88.4%
Cc1nn(-c2ccccc2)c2ncnc(N/N=C/c3cccc(O)c3)c12,22.6%,81.6%,44.4%,40.7%,56.4%,50.6%,48.7%,48.2%,27%,22%,30.8%,22.7%,59.2%,77.1%,30.2%,88.4%,54.9%,41.5%,56.9%,23.3%
O=C(Cn1cc(-c2ccccc2)nn1)Nc1nc(-c2ccc(Cl)cc2)cs1,103%,98%,96.2%,91%,76.1%,112%,107%,80.7%,103%,97.8%,98.6%,99.3%,101%,104%,92.7%,94.7%,108%,123%,106%,102%
CCN(CC)c1cn(-c2ccc(S(N)(=O)=O)cc2)nn1,109%,105%,105%,91.8%,103%,106%,93.9%,83.4%,106%,97.7%,97%,103%,102%,105%,101%,113%,113%,110%,98.3%,109%
COc1cc(/C=C/C(=O)c2ccc(NC(=O)CSc3nnc(-c4ccc(-c5nc6ccc(Cl)cc6[nH]5)cc4)o3)cc2)cc(OC)c1OC,99.2%,103%,104%,86%,136%,96.7%,91.2%,101%,85.9%,85%,48.4%,108%,98%,91.3%,102%,99%,88.3%,84.1%,90.9%,84.3%

# — PubChem BioAssay (NCI)
